# Results as given in PubChem BioAssay (NCI).
# Several values for one entry are separate records, joined by “and”; a condition that tells them apart may be missing. Equal values may be shown once. This is part of a sample that, as a whole, favours compounds with a hit. Of some 83,000 tested, about 20% had one in any assay.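 Values shown are percent growth following 48 h exposure of cells in 96-well plates to a single concentration of compound; below 10 was considered active.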 A number with no mark means an inactive call. Activity calls are given as the source filed them.
# Tested on: MDA-MB-468 breast
# Assay: NCI-60 one-dose screen, 48 h (100 = growth as untreated, 0 = no growth, -100 = all killed)
# Conditions: 10 µM unless noted
row,SMILES,growth
1,Cc1cccc(NC(=O)N/C(N)=N/c2nc(C)c(C)s2)c1,14%
2,N#C/C(=C\c1ccc(Br)cc1)n1nnc2cc(Cl)c(Cl)cc21,-5.24% (active)
3,O=C(/C=C/c1ccccc1)Nc1ncc(Cc2ccccc2Cl)s1,8.79% (active)
4,Cc1cccc(Cl)c1N,110%
5,C=CCn1c(SCC(=O)Nc2ccc(C(=O)/C=C/c3cccc([N+](=O)[O-])c3)cc2)nnc1-c1c[nH]c2ccccc12,81.9%
6,C=C(C)[C@@H]1CC[C@]2(C(=O)NS(=O)(=O)c3ccccc3)CC[C@]3(C)[C@H](CC[C@@H]4[C@@]5(C)CC[C@H](OC(=O)NS(=O)(=O)c6ccccc6)C(C)(C)[C@@H]5CC[C@]43C)[C@@H]12,25.8%
7,CCN1C(=O)N(CC)C2C1NN=c1s/c(=C3\C(=O)N(CCC(C)C)c4ccccc43)c(=O)n12 (stereo not drawn),27.1%
8,CN(C)c1ccc(/C=N/NC(=O)CSc2nc3sc4c(c3c(=O)n2-c2ccccc2)CCCCC4)cc1,26.2%
9,Nc1nc2ncc(CCNc3ccc(C(=O)NC(CCC(=O)O)C(=O)O)cc3)nc2c(=O)[nH]1 (stereo not drawn),96.7%
10,COC(=O)[C@]1(C)CCC[C@]2(C)[C@H]3C[C@H]4C(C(C)C)=C[C@]3(CC[C@H]21)[C@@H]1C(=O)CC[C@H](OCCC#N)[C@@H]14,70.5%
11,OCc1cccc(F)c1,68.9%
12,CCO/C=N/C1=C(C#N)C(c2ccc(F)cc2)c2sc3c(C)cccc3c2O1 (stereo not drawn),6% (active)
13,O=C(Nc1ccc(-n2ccc3c(NC(=O)c4ccccc4)nccc32)cc1)Nc1ccc(Cl)c(Cl)c1,-90.1% (active)
14,C/C(=C\c1ccc(OCC(=O)O)c(Cl)c1Cl)[N+](=O)[O-],119%
15,Nc1ccc(-c2cc3c(Nc4ccc(Oc5cccc(C(F)(F)F)c5)c(Cl)c4)ncnc3s2)cc1,-9.82% (active)
16,O=C(CN1CCOCC1)Nc1ccc2ncnc(Nc3ccc(OCc4cccc(F)c4)c(Cl)c3)c2c1,-25.1% (active)
17,O=C(Nc1ncc(Cc2ccccc2)s1)c1sc2ccccc2c1Cl,7.07% (active)

row,SMILES,growth
1,COc1ccc2nc(NCCCNCCO)c3sc4ccc(F)cc4c(=O)c3c2c1,-31.6% (active)
2,O=C(Nc1cccc(-n2cc(-c3ccncc3)c(-c3ccc(Cl)c(O)c3)n2)c1)c1ccc(N2CCOCC2)c(C(F)(F)F)c1,66%
3,C#C[C@]1(O)CC[C@H]2[C@@H]3CC=C4c5sc(Nc6ncccc6C)nc5CC[C@]4(C)[C@H]3CC[C@@]21C,-8.36% (active)
4,COc1ccc2nc(-c3ccc(Cl)cc3)cc(-c3nnc(SC/C(=N\O)c4ccccc4)n3-c3ccccc3)c2c1,60.4%
5,COc1cc(OCc2cccc(-c3ccc(C(O)c4nccs4)cc3)c2C)cc(OC)c1CNCCNC(C)=O (stereo not drawn),92.1%
6,O=CNc1ccc2c(c1)Cc1cc([N+](=O)[O-])ccc1-2,-29.6% (active)
7,COc1cc(-c2nn(C(=O)NS(=O)(=O)c3ccccc3)cc2-c2ccncc2)ccc1Cl,68%
8,CC1OS(=O)OC1C (stereo not drawn),96.4% and 96.2%
9,NC(=NC1C2CC3CC(C2)CC1C3)Nc1ccc(I)cc1 (stereo not drawn),-3.88% (active)
10,COc1cc2c(c(OC)c1O)C(=O)C(OC)C(c1ccc(O)c(O)c1)O2 (stereo not drawn),7.99% (active)
11,CC1(C)NCCC[C@]2(C)[C@H]3CC[C@@H]4[C@H]5[C@H](C(=O)/C=C/c6ccco6)CC[C@]5(CO)CC[C@@]4(C)[C@]3(C)CC[C@@H]12,87.9%
12,COc1ccc2c(=O)cc(C(Cl)(Cl)Cl)oc2c1,-81.2% (active)
13,CCN(C(=O)Nc1cccc2ccccc12)c1ccccc1,99.7%
14,CCOS(=O)(=O)c1ccc([N+](=O)[O-])cc1,119%
15,CC[C@@H]1NC(=O)[C@H]([C@H](O)[C@H](C)C/C=C/c2ccc(CN3C(=O)CCCC3=O)cc2)N(C)C(=O)[C@H](C(C)C)N(C)C(=O)[C@H](CC(C)C)N(C)C(=O)[C@H](CC(C)C)N(C)C(=O)[C@@H](C)NC(=O)[C@H](C)NC(=O)[C@H](CC(C)C)N(C)C(=O)[C@H](C(C)C)NC(=O)[C@H](CC(C)C)N(C)C(=O)CN(C)C1=O,13.4%
16,O=C1C(Cl)=C(N=Nc2c(Cl)c(O)c3ccccc3c2O)C(=O)c2ccccc21,66.3%
